Sfp PPTase inh: blocks B. subtilis Sfp PPTase activity. Biochemical Sfp PPTase activity, qHTS. Potency, µM, for the others: largest response in the series, negative = inhibition, most hits filed as inhibitors. 310,000 tested, 3.5% active. AID 1490;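 also: the enzyme is Sfp with the accession as filed and its product quenches rhodamine fluorescence; potency is read from the fitted curve at half-maximal effect; 0% = enzyme reaction without inhibitor and -100% = no enzyme wells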
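Buffer: 50 mM Hepes-Na pH 7.6, 10 mM MgCl2, 0.01% Nonidet P-40, 0.01% BSA. Enzyme 15 nM, pre-exposed to compound 15 min; substrates then added and fluorescence change tracked over 30 min.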
Coupling enz: coupling enzyme interference in Giardia aldolase counter-screen; coupling enzyme system counterscreen, AmpLite Red fluorescence; activity change, negative = inhibition, % at 58.2 µM, hits read low; 290,000 tested, 0.67% active; AID 2472; in the data active = activity change below about -30%
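First, compound is pin-transferred into glyceraldehyde-3-phosphate coupling-enzyme reagent at 57.5 uM final and held 10 min at RT. Next, substrate, coupling system and AmpLite Red are added. After 20 min RT, fluorescence (525/598 nm) is read.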
Tau fluor counter: counter-screen for tau fibril formation inhibitors; tau K18 P301L Alexa594 fluorescence, heparin fibrillization; Potency, µM (top dose mostly 57.7 µM), for the others: top-dose activity change, negative = decrease; 280,000 tested, 0.93% active; AID 1463; also: potency is read from the fitted curve at half-maximal effect; nearly all actives have a fitted effect of over 55% in size
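Human tau K18 P301L (15 uM unlabeled, 0.24 uM Alexa 594-labeled) in 100 mM sodium acetate pH 7 with 20 uM heparin, 6 hr at 37 C. ThT 30 uM added, 1 hr ambient; Alexa 594 FP and total fluorescence read at 555/632 nm.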
Tau fibril FP: inhibitors of human tau fibril formation; AID 1468; 280,000 tested, 0.39% active; K18 P301L tau heparin fibrillization, Alexa594 FP, 6 h; Potency, µM (series often up to 57.7 µM), inactives show at the top dose activity, negative = inhibition, actives largely listed as inhibitors; P10636; also: potency is read from the fitted curve at half-maximal effect; nearly all actives have a fitted effect of over 55% in size
Target sequence (P10636 561-689 P618L limits assumed): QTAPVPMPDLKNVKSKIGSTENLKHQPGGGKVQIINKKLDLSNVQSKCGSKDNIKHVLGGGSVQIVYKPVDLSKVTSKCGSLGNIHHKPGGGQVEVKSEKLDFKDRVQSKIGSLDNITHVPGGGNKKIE
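Compound effects on tau fibrillization are measured by Alexa 594 fluorescence polarization (ex 555, em 632 nm). K18 P301L tau is used at 15 uM with 0.24 uM labeled tracer, and 20 uM heparin induces aggregation over 6 hr at 37 C.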
Tau fibril ThT: blocks human tau fibril formation measured by thioflavin T; recombinant tau K18 P301L, heparin-induced fibrillization, ThT fluorescence; Potency, µM (titrated, usually from 57.4 µM), inactives show top-dose activity, negative = inhibition, actives largely listed as inhibitors; 270,000 tested, 2.1% active; also: potency is read from the fitted curve at half-maximal effect; nearly all actives have a fitted effect of over 55% in size
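Fibril formation assay: tau K18 P301L at 15 uM with trace Alexa 594 label, heparin inducer 20 uM, pH 7 sodium acetate buffer, 37 C for 6 hr; endpoint ThT signal.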
KDM4E inh: blocks human JMJD2E demethylase activity | B2RXH2 | 230,000 tested, 1.6% active | Potency, µM (titrated, usually from 57.1 µM), without a hit: at the highest dose activity change, negative = inhibition, hits mostly inhibitors | JMJD2E catalytic domain, FDH-coupled NADH fluorescence (FDH is formaldehyde dehydrogenase);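 also: potency is read from the fitted curve at half-maximal effect; 0% = wells with enzyme and -100% = buffer wells without enzyme; nearly all actives have a fitted effect of over 50% in size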
Target sequence (B2RXH2 1-337 limits assumed): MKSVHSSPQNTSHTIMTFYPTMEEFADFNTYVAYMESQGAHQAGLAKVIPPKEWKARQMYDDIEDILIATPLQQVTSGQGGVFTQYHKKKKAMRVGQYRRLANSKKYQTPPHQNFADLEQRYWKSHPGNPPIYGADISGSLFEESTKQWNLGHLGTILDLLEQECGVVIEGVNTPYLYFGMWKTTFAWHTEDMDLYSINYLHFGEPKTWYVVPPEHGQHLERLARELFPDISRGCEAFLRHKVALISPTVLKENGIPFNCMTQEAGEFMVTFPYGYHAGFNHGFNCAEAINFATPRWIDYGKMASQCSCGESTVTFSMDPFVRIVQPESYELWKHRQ
* = called active by the depositor; ? = inconclusive; · = no result given; [ ] = dose if it differs, or a comment. This is a sample that favours compounds with a hit; in the whole collection about 5.3% have one here. Unless noted, calls follow the shape of the dose curve; as a rule, active = well fitted curve in the direction sought with a large enough effect; inconclusive = small, poorly fitted or top-dose-only effect, or another doubt; inactive = no such curve, though single readings can be large; an effect the other way counts as inactive or inconclusive. Unless noted, % is scaled to controls: 0 for no effect and ±100 for the full control effect.

SMILES	Sfp PPTase inh	Coupling enz	Tau fluor counter	Tau fibril FP	Tau fibril ThT	KDM4E inh
O=C1c2ccccc2C(=O)c2c1oc(C(F)(F)F)c2C(=O)c1ccccc1	-9.9%	-2.9	?	-4.0%	?	10.2%
CN(C)CCNC(=O)c1cccc(S(=O)(=O)Nc2ccc(F)cc2)c1	-0.4%	1.5	0.9%	-2.3%	1.9%	-5.3%
COc1ccc(C)cc1S(=O)(=O)Nc1cccc(-c2ccc(N3CCCC3)nn2)c1	·	·	2.4%	-3.3%	0.6%	·
COc1ccc(OC)c(C2=Nn3c(nnc3-c3cccc(OC)c3OC)SC2)c1	29.5%	-0.3	·	·	·	·
N#Cc1cccc(N=c2ssnc2Cl)c1	7.94µM*	3.7	-18.0%	?	11.2µM*	-22.4%
CCCCN(CC)CCNC(=O)CCC(=O)Nc1ccc2nc(N3CCN(C)CC3)cc(C)c2c1	-9.3%	-33.6*	-14.2%	-2.6%	-20.3%	?
CCNC(=O)c1cnc2sc(N3CCC(C)CC3)nn2c1=O	·	·	-9.6%	-8.3%	-8.6%	·
COC(=O)c1c(NC(=O)COc2ccc(Cl)cc2)sc2c1CC(C)(C)NC2(C)C	56.2µM*	·	·	·	·	·
CCN(CC)C(=O)c1sc2c(c1C)c(=O)n(-c1ccccc1)c(=O)n2Cc1c(C)cc(C)cc1C	·	·	0.2%	-1.3%	-2.5%	·
CCCCNc1ccc2c3c(cccc13)C(=O)N(CCCC)C2=O	28.2µM*	-5.7	?	?	?	6.4%
Oc1ccc(/C=N\Nc2cc(N3CCOCC3)nc(N3CCOCC3)n2)c(O)c1	-2.2%	-20.0	?	3.2%	?	14.1µM*
CCN(CCO)c1ncnc2c1sc1nc(C(C)C)c3c(c12)CC(C)(C)OC3	13.2%	-8.0	-14.5%	-0.7%	-9.5%	?
O=C(/C(N=Nc1cccc([N+](=O)[O-])c1)=C(/O)c1ccc(Br)cc1)C(F)(F)F	12.3%	1.5	15.8µM*[quencher]	8.0%	25.1µM*	5.6%
O=C(c1ccccc1)c1coc2c1C(=O)c1ccccc1C2=O	?	-21.4	?	-12.3%	12.6µM*	-0.2%
COc1ccc(S(=O)(=O)Nc2ccccn2)cc1	12.0%	0.1	·	·	·	·
Oc1[nH]c2ccccc2c1N=NC(=S)N1CCOCC1	-28.1%	-7.4	-17.7%	-10.6%	8.91µM*	?
O=C(COC(=O)c1ccc(S(=O)(=O)N2CCCCC2)cc1)NCc1ccco1	3.1%	1.1	0.8%	-2.9%	-1.8%	-4.0%
COc1ccc(NC(=O)c2oc3ccccc3c2NC(=O)COc2ccc(C(C)C)cc2)c(OC)c1	·	·	-10.0%	0.6%	7.3%	·
O=C(N/N=C/c1ccc(O)cc1)c1[nH]c2ccc(Br)cc2c1-c1ccccc1	-0.7%	-1.1	12.6µM*[quencher]	?	-14.7%	?
Cc1cc(N2CCN(C)CC2)nc2ccc(NC(=O)Nc3cccc(Cl)c3)cc12	·	·	3.98µM*[quencher]	?	14.1µM*	·
CC(C)=CCC/C(C)=C/CO/N=C1/C[C@@H](O)[C@@H](O)[C@@H]2[C@@H]3C(=O)N(Cc4ccc5c(c4)OCO5)C(=O)[C@H]3CC[C@H]12	17.5%	-0.2	-13.5%[11.6 µM]	-1.4%[11.6 µM]	-7.3%[11.5 µM]	·
CS(=O)(=O)N1N=C(c2cccs2)CC1c1ccco1 (centres undefined)	10µM*	1.1	-4.9%	-16.4%	?	?
CCc1ccc(C2c3c(oc4ccc(F)cc4c3=O)C(=O)N2c2nc(C)c(C(=O)OC)s2)cc1 (centres undefined)	·	·	-5.4%	5.1%	1.4%	·
CCCCCC(=O)Nc1nc(C)c(-c2csc(Nc3ccccc3OCC)n2)s1	?	-5.7	?	10.3%	?	1.0%
Cc1ccc(-n2c(C)cc(/C=C3/C(=N)N4C(c5ccccc5)=CSC4=NC3=O)c2C)cc1	3.9%	1.4	-11.6%	1.9%	?	-6.9%
SMILES	Sfp PPTase inh	Coupling enz	Tau fluor counter	Tau fibril FP	Tau fibril ThT	KDM4E inh
CCCCC#CC1C=CC(Oc2ccc(OC)cc2)C(CO)O1 (centres undefined)	7.2%	-0.1	-14.8%[11.6 µM]	0.7%[11.6 µM]	-17.0%[11.5 µM]	·
S=C(NCc1ccc(Cl)c(Cl)c1)Nc1ccc2c(c1)OCO2	0.9%	2.3	15.8µM*[quencher]	?	?	6.9%
COc1ccc(-c2ccc(C(C)=O)cc2)cc1C1C2C=CCCC2(C)C(=O)N1Cc1ccccc1 (centres undefined)	44.7µM*	-1.1	·	·	·	·
O=C(NNc1c2ccccc2nc2ccccc12)C(O)c1ccccc1 (centres undefined)	0.4%	-7.3	?	10.9%	14.1µM*	-2.8%
O=C(Nc1ccc(Cl)cc1)C(NS(=O)(=O)c1cccs1)c1ccccc1 (centres undefined)	·	·	?	-10.4%	-0.2%	·
O=C(N/N=C/c1c[nH]c2ccc(Br)cc12)c1ccc2c(c1)OCO2	-8.7%	-6.6	17.8µM*[quencher]	?	?	-26.5%
Clc1cccc(CN2CCCCCCC2)c1Cl	?	1.4	-2.6%	-4.1%	-1.9%	?
COc1cccc(C2C(C#N)=C(N)OC(C(C)(C)C)=C2C#N)c1 (centres undefined)	4.6%	-29.2	-10.5%	-9.5%	-9.5%	-22.3%
COc1cc(/C=C2\S/C(=N/S(=O)(=O)c3ccc(C)cc3)NC2=O)c([N+](=O)[O-])cc1OC	5.6%	10.2	?	?	14.1µM*	-16.3%
CC1(C)CCC[C@@](C)([C@H]2CC[C@]3(C)[C@@H]2[C@H](O)C[C@@H]2[C@@]4(C)CC[C@H](O)C(C)(C)[C@@H]4[C@@H](O)C[C@]23C)O1	8.8%	2.7	-13.7%	0.9%	-14.5%	·
CC[C@H](C)[C@H](N)C(=O)N[C@@H](CCCNC(=N)N)C(=O)N[C@@H](CCC(N)=O)C(=O)NCC(=O)N1CCC[C@H]1C(=O)N[C@@H](CCCCN)C(=O)N[C@@H](CCC(=O)O)C(=O)N1CCC[C@H]1C(=O)N[C@@H](Cc1ccccc1)C(=O)N[C@@H](CCCNC(=N)N)C(=O)N[C@@H](CC(=O)O)C(=O)N[C@@H](Cc1ccc(O)cc1)C(=O)N[C@H](C(=O)N[C@@H](CC(=O)O)C(=O)N[C@@H](CCCNC(=N)N)C(=O)N[C@@H](Cc1ccccc1)C(=O)N[C@@H](Cc1ccc(O)cc1)C(=O)N[C@@H](CCCCN)C(=O)N[C@H](C(=O)N[C@@H](CC(C)C)C(=O)O)[C@@H](C)O)C(C)C	-1.1%	-0.7	·	·	·	·
CCc1ccc2c(c1)C1(NN=C(c3cccc4ccccc34)S1)C(=O)N2 (centres undefined)	-3.1%	-6.6	?	12.9%	15.8µM*	?
S=C1NC2=C(CCC/C2=C\c2ccc(Cl)cc2)C(c2ccc(Cl)cc2)N1 (centres undefined)	7.94µM*	-3.4	-10.3%	0.1%	?	-6.8%
CCc1ccccc1NS(=O)(=O)c1ccc2c(c1)CC(=O)N2	·	·	-9.6%	-9.3%	-0.4%	·
CCc1nnc(NC(=O)CSc2nc3c(cc2C#N)CCC3)s1	-10.2%	2.1	-15.7%	0.0%	2µM*	?
CC(C)(C)c1ccc(C(=O)CC(Sc2ccc(Cl)cc2)C(=O)O)cc1 (centres undefined)	20µM*	21.5	1.0%	-2.2%	?	2.2%
COC(=O)c1ccccc1NC(=O)CSc1nc2ccccc2nc1Cc1ccccc1OC	·	·	-12.6%	-15.0%	-3.8%	·
COc1ccc(OC)c2c(C)c(C)[nH]c12	10µM*	-6.9	?	-4.0%	?	?
Oc1[nH]c2ccc(Br)cc2c1N=NC(=S)N1CCOCC1	-25.1%	2.0	?	0.3%	10µM*	?
Oc1c(C=Nc2ccccc2Cl)[nH]c2ccccc12	?	-6.3	?	?	39.8µM*	?

Bioassay records deposited in PubChem by National Center for Advancing Translational Sciences (NCATS).
